Most compounds without a hit are left out; they make up all but 18% or so of the library.
IL-1B inflam inh: inhibitors of inflammasome signaling (IL-1 beta secretion); activity change, % at 57.5 µM; AID 743279; 4.7% of 360,000 active; THP-1 LPS/ATP IL-1B secretion, AlphaLISA, 16 h; active compounds read low; in the data active means activity change below about -50%; inconclusive means mostly about -30% to -49%
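THP-1 cells pretreated 1 hr with compounds (up to 57.5 uM final), then stimulated with LPS (250 ng/mL final) plus ATP (1.25 mM final); secreted IL-1B measured by AlphaLISA after 16 hr, decreased signal indicating inhibition.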
CtBP-E1A blk: inhibitors of CtBP/E1A interaction; 0.49% of 340,000 active; activity change, % (test concentration not listed); AID 651724; AlphaScreen GST-E1A/His-CtBP binding, 1536-well; active compounds read low; in the data active means activity change below about -65%; inconclusive means mostly about -30% to -63%
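AlphaScreen with 125 nM GST-E1A and 125 nM His-CtBP (5X stocks) in Tris pH 8.0, 300 mM NaCl, BSA, Tween 20, TCEP. Compounds preincubated 2 h at 37 deg C, then glutathione donor/nickel acceptor beads added for 1 h at 37 deg C in dark.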
Six1-Eya2 blk: inhibitors of human Six1/Eya2 interaction. AlphaScreen GST-Six1/His-Eya2 binding, biochemical; active compounds read low. activity change, % (concentration not given with the values). 0.56% of 360,000 active; in the data active means activity change below about -65%; inconclusive means mostly about -30% to -63%
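Six1/Eya2 binding was read as AlphaScreen signal after compounds were pinned into GST-Six1 plus His-tagged Eya2 (5X stock 250/500 nM) in pH 8.0 Tris/NaCl/TCEP buffer, beads added, then incubated 1 h, 37 C, dark.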
TDP1 block: blocks human tyrosyl-DNA phosphodiesterase 1; 0.28% of 350,000 active; recombinant TDP1, AlphaScreen DNA substrate cleavage; Potency, µM (titrated, usually from 130 µM), most hits filed as inhibitors; further: nearly all actives have a fitted effect of over 40% in size
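Enzyme-compound mixtures sat 15 min at room temperature, followed by a 5 min reaction with 15 nM final substrate and 10 min with AlphaScreen beads. Recombinant human Tdp1 was used at 1 nM final.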
DT40 TDP1 CPT: growth inhibition of DT40 Tdp1-/-;hTDP1 cells with camptothecin (screen for TDP1 inhibitors). chicken DT40 Tdp1-/-;hTDP1 cells + 20 nM CPT, ATP luminescence, 48 h. 12% of 420,000 active. Potency, µM (doses to about 46.2 µM), most hits filed as inhibitors. AID 686979; further: nearly all actives have a fitted effect of over 55% in size
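Chicken DT40 Tdp1-/- cells complemented with human TDP1, 400 cells/well, exposed to compounds plus 20 nM camptothecin for at least 48 h at 37 C; viability read as ATP content by CellTiter-Glo luminescence.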
TDP1 cell noCPT: qHTS for Inhibitors of human tyrosyl-DNA phosphodiesterase 1 (TDP1): qHTS in cells in absence of CPT; 15% of 420,000 active; DT40 Tdp1-/- hTDP1 cells, no CPT, ATP luminescence, 48 h; Potency, µM (doses to about 46.2 µM), hits mostly inhibitors; AID 686978, 2013; further: nearly all actives have a fitted effect of over 55% in size
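Chicken DT40 Tdp1-/- cells complemented with human TDP1, screened without camptothecin (DMSO vehicle only), 400 cells/well. Compounds pin-transferred, cells incubated at 37 °C for at least 48 hr. Growth read as ATP-dependent luminescence (CellTiter-Glo, 30 min at RT).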
Hits are given with their value; . = inactive; ? = inconclusive; / = not tested or not shown. Unless noted, the call rests on the fitted dose curve; in most records, active means well fitted curve in the direction sought with a large enough effect; inconclusive means small, poorly fitted or top-dose-only effect, or another doubt; inactive means no such curve, though single readings can be large; an effect the other way counts as inactive or inconclusive.

SMILES | IL-1B inflam inh | CtBP-E1A blk | Six1-Eya2 blk | TDP1 block | DT40 TDP1 CPT | TDP1 cell noCPT
CC(=O)CCC1C2C(O)C(C(C)C)C(OC(=O)/C=C/c3ccccc3)CC12C (configuration not stated) | . | . | . | / | 18µM | 26µM
Nc1cc(S(=O)(=O)Nc2ccccc2Cl)ccc1N1CCCCC1 | . | . | . | . | 14.6µM | 9.2µM
CC1CCN(c2nc3c(S(=O)(=O)c4ccc(Cl)cc4)nnn3c3ccsc23)CC1 | / | / | / | . | ? | 16µM
O=C(CCN1N=C(c2ccccc2)CCC1=O)NC1CCCC1 | . | / | . | . | . | .
CC(=O)Nc1ccc(S(=O)(=O)Nc2cccc(-c3csc(C)n3)c2)cc1 | . | . | . | . | 21µM | ?
C=CCn1c(=O)/c(=C/c2ccc(O)cc2)s/c1=C(/C#N)c1nnc2n1CCCCC2 | ? | . | . | . | 18.4µM | 23.1µM
CC1(c2ccccc2)NC(=O)N(CC(=O)Nc2nc(-c3ccccn3)cs2)C1=O (configuration not stated) | . | ? | -91.1 | / | 23.1µM | 14.6µM
CCn1ccnc1CN(C)Cc1nc(-c2cccc(Cl)c2)no1 | . | . | . | . | . | .
CCCCn1c(C(C)NC(=O)CC)nc2ccccc21 (configuration not stated) | . | . | . | . | 23.1µM | 11.6µM
CCc1ccc(CNC(=O)c2ccc(NC(=O)N3CCCCc4ccccc43)cc2)cc1 | / | / | / | . | 21µM | ?
Cc1cccc2sc(N(Cc3cccnc3)C(=O)c3cccs3)nc12 | / | / | / | . | . | .
CC1(C)CCCC(C)(C)N1CC(O)COCCOc1ccc(Br)cc1 (configuration not stated) | . | . | . | . | ? | 16.4µM
C/C(=N\NC(=O)c1nnn(-c2nonc2N)c1-c1ccccc1)c1ccccc1O | . | . | . | . | 2.3µM | 1.5µM
COc1ccc(S(=O)(=O)N2CCN(C(=O)COc3ccc4c(C)cc(=O)oc4c3)CC2)cc1 | . | . | . | . | ? | ?
COc1ccc(N2Cc3ccccc3C2=NC(=O)c2cncc(Br)c2)cc1 | . | / | . | . | . | .
COC(=O)c1ccc[n+](CCc2c[nH]c3ccccc23)c1 | . | . | . | / | . | .
CCc1nc2ccccc2n2c(-c3ccc(C)cc3)c3c(=O)n(C)c(=O)n(C)c3c12 | / | / | / | . | ? | ?
COc1cc(CNc2ccc(O)cc2)cc(Br)c1OCc1ccccc1 | . | / | . | . | ? | ?
CC(=O)Oc1c(/C=C(\C#N)C(N)=O)[nH]c2ccccc12 | . | / | . | . | 16µM | ?
CC(=O)c1cccc(S(=O)(=O)N2CCC(c3nc4ccccc4[nH]3)CC2)c1 | . | . | . | . | . | .
Cc1cccc(CNCCn2cc(C(=O)Nc3ccccc3)nn2)c1 | / | / | / | / | . | .
CCn1c2c(c(=O)n3ncc(C(=O)Nc4ccc(OC(F)(F)F)cc4)c13)CN(Cc1ccc(OC)cc1)CC2 | / | / | / | . | ? | 23.1µM
C#CCn1c(=NC(=O)c2ccc(Cl)s2)sc2cccc(OC)c21 | . | . | . | . | ? | ?
CCOC(=O)c1c(-c2ccccc2)nc2ccc(C)cn12 | . | . | . | . | ? | 16µM
N[C@@H]1CONC1=O | / | / | / | . | . | .
O=c1c2ccccc2nc(/C=C/c2ccc(Br)cc2)n1CCO | -82.8 | . | . | / | ? | 23.1µM
O=C(Nc1ncccc1O)c1cccc(S(=O)(=O)N2CCN(c3ccc(F)cc3)CC2)c1 | . | . | . | . | ? | ?

Screening results: PubChem BioAssay, National Center for Advancing Translational Sciences (NCATS)
